According to PubChem BioAssay (NCI):
This is part of a sample that, as a whole, favours compounds with a hit. Of some 83,000 tested, about 20% had one in any assay.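 Cells were grown in 96-well plates and exposed to the test compound at a single concentration for 48 hours; results are reported as percent growth, with values below 10 considered active.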 The source made the active and inactive calls.

What follows are compounds tested on HL-60(TB) leukemia (assay: NCI-60 one-dose screen, 48 h (100 = growth as untreated, 0 = no growth, -100 = all killed)). Conditions: 10 µM unless noted.

Compound	growth
CC(=O)OCC1CCCO1 (centres undefined)	84.7% (inactive)
NS(=O)(=O)c1ccc(-n2ncc3c(=O)[nH]c(CN4CCN(c5cc6c(cc5F)c(=O)c(C(=O)O)cn6C5CC5)CC4)nc32)cc1	98% (inactive)
N[C@@H](CCCCNCC(=O)O)C(=O)O	106% (inactive)
Cc1cc(-c2nc3ccccc3s2)ccc1NC(=O)COc1ccc(Cl)cc1	99.1% (inactive)
COc1cc2c(cc1OCCCCCn1c(-c3ccc(OCc4ccccc4)cc3)nc3cc(N4CCOCC4)ccc31)N=C[C@@H]1CCCN1C2=O	12.7% (inactive)
O=c1nc2n(nc1/C=C/c1ccco1)CC(c1ccc(Cl)cc1)=NN2	70.1% (inactive)
CCOC(=O)C1=C(C)NC(=O)NC1c1cccs1 (centres undefined)	60.5% (inactive)
O=C(/C=C/C12c3ccccc3C(c3ccccc31)C1C(=O)N(c3ccc(Cl)cc3)C(=O)C12)c1ccccn1 (centres undefined)	-19.4% (active)
CCN1C(=O)N(CC)C2C1NN=c1s/c(=C3\C(=O)N(C)c4ccccc43)c(=O)n12 (centres undefined)	-13% (active)
Clc1ccc2c(NCCCNc3nccc(Nc4ccc(Br)cc4)n3)ccnc2c1	-69.2% (active)
COc1ccncc1C#Cc1cncc(C(=O)Nc2ccc(CN3CCN(C)CC3)c(C(F)(F)F)c2)c1	8.01% (active)
COc1ccc(/C=C/C(=O)CCC(=O)O)cc1OC	96.7% (inactive)
Clc1ccc(-c2nc(-c3cccs3)cn3ccnc23)cc1	98.8% (inactive)
Cc1cc(Cl)nc(N(CCCNc2ccnc3cc(Cl)ccc23)Cc2ccccn2)n1	12% (inactive)
O=c1oc2ccccc2cc1-c1nn(-c2ccccc2)cc1/C=N/Nc1nc(-c2ccccc2)c(N=Nc2ccccc2)s1	58.1% (inactive)
CCCCCCNC(=O)c1cc(NCc2cc(O)ccc2O)ccc1O	-6.21% (active)
N#CCNc1ccccc1N	95.2% (inactive)
COc1cc2c(=O)n(CCCn3ccnc3)c3c4cc5c(cc4ccc3c2cc1OC)OCO5	-15.2% (active)
Brc1cnc2ccccc2c1	89.1% (inactive)
Nc1nc2ncc(CCNc3ccc(C(=O)O)cc3)nc2c(=O)[nH]1	58.2% (inactive)
COc1ccc(-c2cscc2N)cc1	18.7% [100 µM] (inactive)
CC(C)(C)[Si](C)(C)OC1[C@@H](O[Si](C)(C)C(C)(C)C)[C@@H](CNC(=O)NC(=O)CCl)O[C@H]1n1cnc2c(NC(=O)Nc3ccccc3)ncnc21 (some centres undefined)	-73.1% (active)
CC1=C(C(=O)Nc2ccccc2)C(c2ccc3c(c2)OCO3)NC(=S)N1 (centres undefined)	104% (inactive)
COc1cc(OC)c(NC(=O)C(Sc2nc(C)cc(C)c2C#N)c2ccccc2)cc1Cl (centres undefined)	94.1% (inactive)
